In the library only some 7.6% were active in any assay of this set; here they are far more common.
Giardia killer: Giardia lamblia killing; Giardia lamblia trophozoite viability; activity change, % at 7.66 µM, hits read low; 340,000 compounds, 0.15% hits; AID 540267; in the data active means activity change below about -80%; inconclusive means between about -30% and that limit;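 further: parasites exposed to compound for two days anaerobically before the ATP read; on the % scale 0 is the no-effect control and ±100 the full control effect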
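Luminescent ATP signal served as the viability read-out, measured 15-30 min after adding ATP detection reagent to trophozoites that had been incubated with compounds for 48 hrs at 37 deg C anaerobically at 100 cells/well.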
p53 reactivator: restores transcriptional activity of mutant p53. H1299 p53-A138V BP100-luciferase reporter, luminescence, 24 h. Potency, µM (titrated, usually from 92.2 µM), without a hit: at the highest dose activity change, positive = activation, actives largely listed as activators. 320,000 compounds, 0.063% hits. AID 504706; further: potency means the concentration at half of the fitted maximal effect; % of control where 0% means no effect; nearly all actives have a fitted effect of over 45% in size
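p53-null H1299 cells stably carrying temperature-sensitive p53-A138V and a BP100-luciferase reporter were pinned with compounds (4-point, 1:5 series) and held 24 hrs at 37 deg C. Luminescence was read 10 min after detection reagent.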
RORg inh: blocks mouse ROR gamma transcriptional activity; Drosophila S2 Gal4-RORgamma UAS-luciferase reporter, 20 h; Potency, µM (series often up to 53.6 µM), for the others: at the highest dose activity change, negative = inhibition, actives largely listed as inhibitors; 310,000 compounds, 5.4% hits; AID 2551; further: potency means the concentration at half of the fitted maximal effect; on the % scale 0 is the no-effect control and ±100 the full control effect; nearly all actives have a fitted effect of over 60% in size
Target sequence (P51450 whole entry, looked up, the tested form may be a part): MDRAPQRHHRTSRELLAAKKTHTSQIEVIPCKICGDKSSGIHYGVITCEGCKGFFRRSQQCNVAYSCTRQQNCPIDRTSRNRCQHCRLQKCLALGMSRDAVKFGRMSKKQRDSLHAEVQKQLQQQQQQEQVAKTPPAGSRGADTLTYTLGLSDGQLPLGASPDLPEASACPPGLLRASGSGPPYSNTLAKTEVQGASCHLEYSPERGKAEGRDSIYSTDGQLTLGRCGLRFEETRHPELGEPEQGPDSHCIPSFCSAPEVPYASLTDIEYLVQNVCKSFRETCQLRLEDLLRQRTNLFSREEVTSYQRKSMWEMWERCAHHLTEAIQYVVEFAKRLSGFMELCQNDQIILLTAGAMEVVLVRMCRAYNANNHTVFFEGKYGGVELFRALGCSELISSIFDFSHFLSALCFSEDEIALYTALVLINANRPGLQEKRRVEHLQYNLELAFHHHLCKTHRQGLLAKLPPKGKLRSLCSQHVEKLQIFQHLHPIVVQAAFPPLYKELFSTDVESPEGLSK
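Schneider cells (Drosophila), stable Gal4 DBD–ROR gamma + UAS-luc; 1 hr cmpd preincubation; Cu2+ induction 700 uM final; 20 hr ambient; luminescence.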
ELG1 DNA repair: ELG1-dependent DNA repair inhibition; HEK293T ELG1-luciferase reporter, luminescence, 16 h; DNA damage induced by 5-fluorouridine; Potency, µM (titrated, usually from 46.1 µM), for the others: at the highest dose activity change, negative = inhibition, usual class: inhibitors; 330,000 compounds, 2.3% hits; AID 504467; further: potency means the concentration at half of the fitted maximal effect; on the % scale 0 is the no-effect control and ±100 the full control effect; nearly all actives have a fitted effect of over 55% in size
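Cells (2,000 per well) received 5-fluorouridine plus test compound or DMSO and were incubated 16 hr at 37 °C, 5% CO2. Luciferase activity was read by luminescence 30 min after ONE-Glo addition; signal suppression marked inhibition of damage-induced ELG1 function.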
BRCA1 expr up: BRCA1 expression activation | MCF7-BRCA1-FFLuc reporter, luminescence, 48 h; response scale: scaled: vehicle 0%, 10 µM genistein 100% | Potency, µM (top dose mostly 46.1 µM), for the others: at the top dose activation, hits mostly activators | 380,000 compounds, 1.1% hits; further: potency means the concentration at half of the fitted maximal effect; nearly all actives have a fitted effect of over 80% in size
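Reporter cells (MCF7, BRCA1 promoter-firefly luciferase) received library compounds across a concentration series for 48 h. End-point luminescence was measured and concentration-effect curves derived after normalization.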
VP16 counter: Gal4-VP16 reporter inhibition counter-screen; 310,000 compounds, 3.5% hits; Potency, µM (titrated, usually from 53.6 µM), for the others: top-dose activity, negative = inhibition, usual class: inhibitors; Drosophila S2 Gal4-VP16 UAS-luciferase, luminescence, 20 h;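 further: Gal4-VP16 expression switched on by copper sulfate through the metallothionein promoter; potency means the concentration at half of the fitted maximal effect; on the % scale 0 is the no-effect control and ±100 the full control effect; nearly all actives have a fitted effect of over 50% in size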
Starred values were filed as active, the others as inactive; u = inconclusive; x = no result given; [ ] = another dose, or the depositor's remark. Unless noted, the call rests on the fitted dose curve; in most records, active means well fitted curve in the direction sought with a large enough effect; inconclusive means small, poorly fitted or top-dose-only effect, or another doubt; inactive means no such curve, though single readings can be large; an effect the other way counts as inactive or inconclusive.

SMILES	Giardia killer	p53 reactivator	RORg inh	ELG1 DNA repair	BRCA1 expr up	VP16 counter
CN(C)S(=O)(=O)c1ccc(NC(=O)N2CCN(c3cccc(C(F)(F)F)c3)CC2)cc1	13.2	-11.4%	u	u	-72.5%	10µM*
Cc1nc(SCC(=O)N2CCOCC2)c2c(C)c(C)sc2n1	-7.1	-15.0%	-1.1%	u	-0.3%	4.5%
CN1CCN(Cc2cc(COCc3ccccc3)c3cccnc3c2O)CC1	-11.6	3.6%	2µM*	u	-85.1%	1.26µM*
CC(Sc1nnc(-c2ccco2)n1N)C(=O)NC1CCCCC1C (configuration not stated)	6.8	0.5%	x	5.8%	11.4%	x
Cn1cccc1/C=N/NC(=O)c1cc2ccccc2cc1O	-18.5	23.2%	1.41µM*	u	53.1%	2µM*
Fc1ccc2nc3n(c2c1F)CCCCCC3	-4.1	0.1%	11.2µM*	u	22.0%	-21.2%
C/C(Cn1nc([N+](=O)[O-])cc1C)=N\NC(=O)c1cccc(Br)c1	-2.3	-6.5%	12.6µM*	-14.6%	-18.3%	u
Cc1nc2ccc(NC(=O)N3CCCCC3)cc2s1	12.3	28.9%	32.6%	u	11.2µM*	18.0%
Cc1ccc([N+](=O)[O-])c(-c2n[nH]c(=S)n2-c2cccc(Cl)c2)c1	-7.5	-2.7%	u	2.2%	-16.9%	-11.8%
CCOc1cccc(C2c3[nH]c4ccccc4c3CCN2C(=O)Cc2cccc(OCC)c2OCC)c1 (configuration not stated)	x	x	x	x	-36.0%	x
N/C(=N\NC(=O)c1cccs1)c1cc2ccccc2oc1=O	-4.8	17.9%	7.08µM*	u	15.8%	7.08µM*
CCCCCC(=O)NC(=S)Nc1ccccc1C(=O)OC	1.7	x	14.1µM*	x	0.6%	u
Cc1ccc(NC(=S)NCC2CCCO2)c(OC(F)F)c1 (configuration not stated)	-12.9	u	11.2µM*	u	-2.5%	u
Cc1nn(-c2ccccc2)c(C)c1C(=O)OCC(=O)N1c2ccccc2NC(=O)C1(C)C	5.9	-1.6%	-21.2%	18.4µM*	-21.8%	-6.7%
CN1CCc2c(sc(N)c2C(=O)c2ccc(Cl)cc2)C1	7.8	5.6%	-7.6%	18.2%	51.4%	u
COc1ccc(C=C2C(=O)OC(C)(C)OC2=O)cc1OC	3.5	-5.4%	29.0%	u	-1.8%	0.0%
CCn1c(CCCOc2ccc(Cl)cc2Cl)n[nH]c1=S	5.8	3.3%	2.82µM*	5.4%	6.31µM*	3.16µM*
CCCOc1ccc(S(=O)(=O)NCc2ccc(OC)cc2)cc1	16.5	-2.7%	-8.1%	u	-43.7%	u
O=C(Nc1ccccc1)c1cc(C2CCCCN2C(=O)OCc2ccccc2)on1 (configuration not stated)	x	x	x	x	0.0%	x
Cc1nc(C)c(C(=O)N/N=C/c2cc(Br)ccc2O)s1	1.9	u	3.16µM*	u	-71.0%	7.94µM*
COc1ccc([C@H]2CC(=O)C=C(c3cc4ccccc4s3)C2)cc1OC	22.6	9.3%	x	u	-7.3%	x
Cc1cccc(SCc2noc(C(=O)NC(C)C)c2C(=O)O)c1	9.7	-4.7%	u	-1.9%	-3.8%	15.8µM*
Cc1ccc(OC(C)C(=O)Nc2ccncc2)cc1 (configuration not stated)	15.9	x	u	-16.5%	0.0%	17.8µM*
CCCCN1C(=O)/C(=C/C=C2\SCCN2C)SC1=S	7.4	u	u	u	7.08µM*	7.0%
Nn1c(SCC(=O)Nc2nc3ccccc3s2)nncc1=O	-18.8	17.9%	31.6µM*	u	0.5%	-1.9%
SMILES	Giardia killer	p53 reactivator	RORg inh	ELG1 DNA repair	BRCA1 expr up	VP16 counter
CCOC(=O)C1=C(C)NC(SCC(=O)Nc2nc(C)cs2)=C(C#N)C1c1cccs1 (configuration not stated)	x	-56.4%	19.6%	20.6µM*	x	-8.0%
O=C(c1cc(=O)[nH]c2ccccc12)N1CCN(S(=O)(=O)c2ccc3ccccc3c2)CC1	-9.3	9.0%	3.2%	u	-39.1%	6.1%
COC(=O)c1c(NC(=O)c2ccc(S(=O)(=O)N(C)C3CCCCC3)cc2)sc2c1CCN(C)C2	x	x	x	x	-43.6%	x
Cc1ccc(NC(=S)NC(NC(=O)C(C)(C)C)C(Cl)(Cl)Cl)c(C)c1 (configuration not stated)	-17.9	-2.7%	12.6µM*	-0.3%	-31.4%	-25.3%
COc1ccc(CC(=O)Nc2cc(S(=O)(=O)N3CCOCC3)ccc2N2CCOCC2)cc1	-6.0	-1.5%	25.8%	-15.8%	17.1%	-1.4%
Cc1ccc2c(c1)nnn2C1CCN(CC(=O)c2ccc(Cl)cc2)CC1	-10.8	-1.7%	0.8%	-5.6%	u	4.0%
CCOC(=O)c1cnc2ccccc2c1NCCc1ccc(OC)c(OC)c1	-6.2	2.6%	-42.2%	u	-2.3%	-3.6%
Nc1ccc2oc(-c3ccccc3Cl)cc(=O)c2c1O	4.0	u	-4.6%	u	7.08µM*	23.4%
COc1cccc(-n2c(SCC(=O)NCCC3=CCCCC3)nc3n[nH]c(C)c3c2=N)c1	-8.3	-2.5%	-38.8%	16.4µM*	-64.9%	-2.2%
O=C(CCCOc1ccccc1)N1CCN(c2ccc(F)cc2)CC1	-0.4	13.2%	u	u	u	1.8%
Cc1cc(C)c2cc(C#N)c(N3CCCN(C(=O)c4cnccn4)CC3)nc2c1	1.0	-1.9%	3.0%	4.8%	-23.0%	2.9%
Cc1cc(-c2ccccc2)cc(-c2ccccc2)[n+]1C	19.8	-0.3%	18.8%	11.6µM*	-29.2%	u
Cc1cc(S(=O)(=O)Nc2ccc(C(=O)N3CCN(C(=O)c4ccco4)CC3)cc2)ccc1F	9.9	3.9%	29.2%	-18.1%	-16.9%	u
CC1=CC2=C(OC1N(C)C)c1cccc3cccc(c13)C2=O (configuration not stated)	-24.0	-2.2%	8.91µM*	7.8%	-14.0%	u
COc1ccc(/C=N/NC(=O)CSc2nnc(C)n2-c2ccccc2)c(OC)c1OC	-3.3	0.7%	43.4%	u	6.6%	0.3%
CCOc1ccc(CN2CCN(C(=O)c3cccc4ccccc34)CC2)cc1	7.9	x	21.6%	u	-24.1%	14.6%
CCOc1ccc2c(S(=O)(=O)O)cccc2c1[N+](=O)[O-]	-6.1	x	x	x	3.6%	x
Cc1nc([N+](=O)[O-])cn1CC(=O)c1ccc(Cl)cc1	-15.4	-4.1%	-3.4%	-4.9%	8.7%	-7.4%
CCN(CC)S(=O)(=O)c1ccc(C)c(NC(=S)NC2CCCCC2)c1	-14.7	-3.7%	10µM*	u	0.0%	u
CN1CCN(c2nc(-c3ccccc3)nc3c2oc2ccccc23)CC1	4.9	1.0%	-22.9%	0.5%	0.8%	4.0%

High-throughput results from PubChem.
